Bioassay records: PubChem, several laboratories
Sampled rows, rich in hits. Any-hit rate of the full collection: about 7%.
proKLK7 act – activators of human kallikrein-7 zymogen. purified proKLK7, EDANS-DABCYL substrate fluorescence; 100% is mature enzyme control, 0% vehicle. activation, % at 7 µM. hit rate 0.9% among 370,000. P49862;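 active = activation above the mean of all tested compounds plus 3 SD, computed per campaign excluding outliers beyond control limits, cut at about 13% in these data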
rCAG RNA binder – r(CAG) repeat RNA binding. hit rate 1.3% among 370,000. AID 651821. TO-PRO-1 dye displacement fluorescence. inhibition, % at 3 µM;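 active = inhibition above the plate cutoff, the mean of all test compounds on that plate plus 3 SD, cut at about 35% in these data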;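 note: higher means more dye released from RNA so lower well fluorescence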
GRIN3A LBD mod – modulators (binders) of human NR3A ligand-binding domain. NR3A LBD differential scanning fluorimetry, Tm shift; 0% = protein alone, 100% = glycine-bound protein. Tm shift relative to glycine control, % at 25 µM. hit rate 2.5% among 340,000. AID 1259313;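 active = melting temperature shift of at least 10% of the positive control shift, at one fixed dose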
ADAM17 inh – ADAM17 inhibition, QFRET primary screen; P78536; recombinant ADAM17, EDANS/DABCYL FRET peptide cleavage; inhibition, % at 6.95 µM; hit rate 0.83% among 370,000;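 active = inhibition above the mean of compounds lying between control limits plus 3 SD, set per campaign, cut at about 8.5% in these data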
Target sequence (P78536 215-824 limits assumed): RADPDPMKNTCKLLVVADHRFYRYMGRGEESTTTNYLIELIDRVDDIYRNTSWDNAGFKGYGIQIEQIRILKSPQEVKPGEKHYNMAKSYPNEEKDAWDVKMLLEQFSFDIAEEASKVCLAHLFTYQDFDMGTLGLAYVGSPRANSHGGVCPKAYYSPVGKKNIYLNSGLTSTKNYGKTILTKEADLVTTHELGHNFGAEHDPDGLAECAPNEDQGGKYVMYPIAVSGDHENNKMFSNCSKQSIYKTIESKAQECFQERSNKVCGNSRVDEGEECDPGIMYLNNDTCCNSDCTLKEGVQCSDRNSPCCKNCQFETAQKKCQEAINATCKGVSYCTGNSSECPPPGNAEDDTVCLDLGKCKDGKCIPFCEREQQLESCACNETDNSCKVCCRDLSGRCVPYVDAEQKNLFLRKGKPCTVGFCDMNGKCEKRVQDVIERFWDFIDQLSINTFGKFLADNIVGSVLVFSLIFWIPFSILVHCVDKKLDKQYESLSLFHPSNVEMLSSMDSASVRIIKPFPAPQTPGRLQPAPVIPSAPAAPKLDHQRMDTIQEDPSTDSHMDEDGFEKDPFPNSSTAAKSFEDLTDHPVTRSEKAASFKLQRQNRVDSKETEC
ADAM10 inh – ADAM10 inhibition, QFRET primary screen | inhibition, % at 7 µM | AID 720582 | recombinant ADAM10, EDANS/DABCYL FRET peptide cleavage, 3 h | hit rate 0.62% among 370,000 | O14672;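 active = inhibition above a per-campaign cutoff equal to the mean of compounds falling between control-based bounds plus 3 SD, cut at about 20% in these data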
AHR act – activates the human aryl hydrocarbon receptor. P35869. activation, % at 5 µM. hit rate 2.5% among 320,000. AID 2796. AHR-responsive luciferase reporter cells, luminescence; in the data active = activation above about 47%
Each line names hits and unclear results; the compound was inactive in the other large screens.

O=c1c2c(-c3cccs3)csc2ncn1/N=C/c1ccc(OC(F)F)cc1	AHR act 56
C=CCN1CC(COCc2ccccc2)OCCS1(=O)=O (configuration not stated)	none (no result: GRIN3A LBD mod, AHR act)
C=CCN(CC#Cc1ccccc1)Cc1ccc(OC)cc1	none (no result: GRIN3A LBD mod, AHR act)
Cn1cnc2cc(NCc3cccs3)ccc21	AHR act 50
Cc1ccc(C(=O)C=Cc2cccc(C)c2)cc1	none (no result: AHR act)
Cc1cc2nc(-c3ccc(SCC(=O)NC(C)C)nc3)[nH]c2cc1C	AHR act 78 (no result: proKLK7 act, rCAG RNA binder, GRIN3A LBD mod, ADAM17 inh, ADAM10 inh)
COc1ccc(CN=Cc2[nH]c3ccc(Br)c(Cl)c3c2O)cc1	AHR act 57.2
CC(=O)Nc1ccc(NC(=S)NC(=O)c2cc3ccccc3o2)cc1	GRIN3A LBD mod 16.0
COc1ccccc1NC(=O)CSc1nc(O)cc(=O)n1C	none
C#CCN1C(=O)[C@]2(OCCC=C[C@H]2C)c2cc(OC)ccc21	none (no result: GRIN3A LBD mod, AHR act)
CN(C)c1c2ccccc2nc2c(F)c(F)c(F)c(F)c12	none (no result: proKLK7 act, rCAG RNA binder, ADAM17 inh, ADAM10 inh)
CC(=O)Nc1ccc(Nc2ccc([N+](=O)[O-])cn2)cc1	GRIN3A LBD mod 11
Cc1cc(C(=O)N/N=C/c2ccco2)n[nH]1	none
CC(C)(C)OC(=O)N1CCN(CCNC(=O)c2ccccc2)CC1	none
Cc1onc(-c2ccccc2)c1C(=O)NC1CC1	none (no result: AHR act)
c1ccc(COc2ccc(-c3sc(Nc4ccccc4)n[n+]3-c3ccccc3)cc2)cc1	AHR act 79.9 (no result: proKLK7 act, rCAG RNA binder, GRIN3A LBD mod, ADAM17 inh, ADAM10 inh)
O=C(Nc1ccc(Cl)cc1)C1=Cc2cc(Cl)ccc2OC1	GRIN3A LBD mod 26
COc1ccc(-c2cc3c(=O)n(CC(=O)N4CCN(C)CC4)ncn3n2)cc1	AHR act 73
Cc1ccc([C@H]2C(C(=O)O)=CC[C@@H](c3cccc(Cl)c3)N2S(=O)(=O)c2ccc(C)cc2)cc1	none (no result: AHR act)
Cc1ccnc(NC(=O)/C=C/c2ccccc2Cl)c1	GRIN3A LBD mod 19.7
COc1ccc(C(=O)Nc2ccc(NC(=O)c3cccs3)cn2)cc1	GRIN3A LBD mod 17
CCCCCCCCN1CCS(=O)(=O)N(Cc2ccc(OC)cc2)C(C(=O)OC)C1 (configuration not stated)	none (no result: GRIN3A LBD mod, AHR act)
C(=N\N(c1ccccc1)c1ccccc1)/c1ccc2c(c1)OCO2	none
COc1ccc(/[N+]([O-])=C/c2ccoc2)cc1	none
O=C1Cc2ccccc2C(=O)N1OCc1ccc(Cl)cc1	AHR act 66
O=C(Nc1ccncc1)Nc1ccc(Cl)cc1	GRIN3A LBD mod 26
Cc1ccc(/C=N/N(C)C2=NS(=O)(=O)c3ccccc32)o1	none (no result: proKLK7 act, rCAG RNA binder, GRIN3A LBD mod, ADAM17 inh, ADAM10 inh)
CC(=O)Nc1ccc(SCC(=O)O)cc1	none
Nc1[nH]n(-c2ccccc2)c(=O)c1N=Nc1ccc2c(c1)OCCO2	none
Oc1ccc2ccccc2c1C=NCc1ccccc1	AHR act 55.6
Cc1cccn2cc(-c3ccc(S(=O)(=O)N4CCCCC4)cc3)nc12	none
CCC(C)NC(=O)C1CCN(S(=O)(=O)c2ccc3[nH]c(=O)oc3c2)CC1 (configuration not stated)	none (no result: GRIN3A LBD mod, AHR act)
COc1cccc(-c2nc(-c3ccc(NC(=O)c4ccncc4)cc3)no2)c1	GRIN3A LBD mod 24
COc1cc(NC(=O)c2ccco2)c(OC)cc1NC(=O)Nc1cccc(Cl)c1	GRIN3A LBD mod 22.0
COCCn1c(SCC(=O)Nc2ccc(F)cc2F)nc2c([nH]c3ccccc32)c1=O	AHR act 71
Cc1ccc2cccc(NS(=O)(=O)c3ccccc3)c2n1	AHR act 71.2
COc1ccc(N(CC(=O)Nc2cc(C)cc(C)c2)S(=O)(=O)c2ccccc2[N+](=O)[O-])c(OC)c1	none
COc1ccc(OCc2cc(C(=O)NC3CCOC(C)(C)C3)no2)c2ccccc12 (configuration not stated)	AHR act 67.1 (no result: GRIN3A LBD mod)
Cc1cc(C)n2nc(-c3sccc3-n3c(C)ccc3C)cc2n1	AHR act 52.0
O=C(c1ccccc1)c1c2c(cc3sc4ccccc4[n+]13)-c1cccc3cccc-2c13	AHR act 54
N#C/C(=C\c1ccc(OC(=O)c2ccc(Br)s2)cc1)c1nc2ccccc2[nH]1	GRIN3A LBD mod 26
COc1ccc(-c2cc(=O)c3cc(OC)ccc3[nH]2)cc1	none (no result: proKLK7 act, rCAG RNA binder, ADAM17 inh, ADAM10 inh)
Fc1ccccc1N1CCN(Cc2nc(-c3ccc(Cl)cc3Cl)no2)CC1	GRIN3A LBD mod 20
CCOC(=O)[C@@H](CCc1ccccc1)N[C@@H](C)C(=O)N1CCC[C@H]1C(=O)O	none (no result: GRIN3A LBD mod, AHR act)
O=C(Nc1ccc(-c2nc3ccccc3s2)c(O)c1)C1=COCCO1	GRIN3A LBD mod 36
CCCOc1ccc(C(=O)Nc2ccc(NC(=O)c3cccs3)cc2)cc1	GRIN3A LBD mod 13.8
CSc1ccc(C#N)cc1NC(=O)c1ccccc1	none
C/C(=N\Nc1nc2ccccc2[nH]1)c1ccc2c(c1)OCO2	AHR act 128
Cc1cc2nn(-c3cccc4ccccc34)nc2cc1NC(=O)c1cccs1	AHR act 57
Nc1c(C(=O)Nc2ccccc2)sc2nc(-c3ccco3)ccc12	rCAG RNA binder 34.6
c1ccc2c(c1)oc1c(Nc3ccc4c(c3)OCO4)ncnc12	none
CC(=O)Nc1ccc(NC(=O)c2ccc(-c3ccc([N+](=O)[O-])cc3)o2)cc1	GRIN3A LBD mod 12
Cc1ccc(/C(N)=N/OC(=O)c2ccc(F)cc2)cc1	none
Cc1cc(N)n(-c2ccccn2)n1	GRIN3A LBD mod 12.5
CC(C)N1CCN(c2ccncc2S(=O)(=O)N2CCN(C)CC2)CC1	none (no result: GRIN3A LBD mod, AHR act)
Cc1ccc([C@@H]2CC(=O)[C@@H]3CN(S(=O)(=O)c4ccc(C)cc4)[C@H](c4ccccc4)C[C@@H]3N2S(=O)(=O)c2ccc(Cl)cc2)cc1	none (no result: GRIN3A LBD mod, AHR act)
COc1cc(/C=N\NC(=O)c2ccc(-c3ccccc3)cc2)cc(OC)c1OC(C)=O	none (no result: AHR act)
COC(=O)c1cnn(-c2ccccc2)c1/C=N/NC(=S)Nc1ccc(Cl)cc1	GRIN3A LBD mod 13
Brc1ccc(N2O[C@H]3C=C[C@@H]2C3)nc1	none (no result: GRIN3A LBD mod, AHR act)
COc1cccc(/C=N/NC(=O)c2nnn(-c3nonc3N)c2C(C)C)c1OCc1ccc(F)cc1	none (no result: proKLK7 act, rCAG RNA binder, ADAM17 inh, ADAM10 inh)
CCC(NC(=O)C1CCCN(c2ncccn2)C1)c1ccccc1 (configuration not stated)	none (no result: GRIN3A LBD mod, AHR act)
COc1ccc(Nc2nc3cc(C)ccc3cc2C#N)c(OC)c1	none
